Measured values taken from PubChem BioAssay AID1159580 (chemical genetic matrix, 2015).
In all, about 5,500 compounds went through this assay and about 2,000 (36%) were called active. Inconclusive results (about 18%) are left out. Cut-off read from the data, not from the text of the source: active = normalized growth mostly below about 0.91 (no sharp cut-off); inconclusive = no clear call, values can overlap the other calls; inactive = mostly above about 0.92. This is one part of the list.

Test: chemical genetic growth profiling, strain panel (AID 1159580);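 note: tested at 20 µM; growth read once vehicle control cultures reached saturation at 30 °C; 1 = growth at the plate median or of vehicle wells; lower values mean less growth of the strain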
Settings: S. cerevisiae deletion strains, growth OD
[1] = locus YAL021C, strain ccr4, active compounds read low
[2] = locus YAL026C, strain drs2, active compounds read low
[3] = locus YAL030W, strain snc1, active compounds read low
[4] = locus YBL061C, strain skt5, active compounds read low
[5] = locus YBR009C, strain hhf1, active compounds read low
[6] = locus YBR023C, strain chs3, active compounds read low
[7] = locus YBR171W, strain sec66, active compounds read low
[8] = locus YBR231C, strain swc5, active compounds read low
[9] = locus YBR279W, strain paf1, active compounds read low
[10] = locus YCL011C, strain gbp2, active compounds read low
[11] = locus YCL016C, strain dcc1, active compounds read low
[12] = locus YCL061C, strain MRC1, active compounds read low
[13] = locus YCL069W, strain vba3, active compounds read low
[14] = locus YCR088W, strain abp1, active compounds read low
[15] = locus YDL005C, strain med2, active compounds read low
[16] = locus YDL040C, strain nat1, active compounds read low
[17] = locus YDR001C, strain nth1, active compounds read low
[18] = locus YDR069C, strain doa4, active compounds read low
[19] = locus YDR137W, strain rgp1, active compounds read low
[20] = locus YDR159W, strain sac3, active compounds read low
[21] = locus YDR297W, strain sur2, active compounds read low
[22] = locus YDR334W, strain swr1, active compounds read low
[23] = locus YDR335W, strain msn5, active compounds read low
[24] = locus YDR392W, strain spt3, active compounds read low
[25] = locus YEL003W, strain gim4, active compounds read low
[26] = locus YEL037C, strain rad23, active compounds read low
[27] = locus YEL061C, strain CIN8 (second series), active compounds read low
[28] = locus YER015W, strain faa2, active compounds read low
[29] = locus YER016W, strain bim1, active compounds read low
[30] = locus YER111C, strain swi4, active compounds read low
[31] = locus YER155C, strain BEM2 (second series), active compounds read low
[32] = locus YFR010W, strain ubp6, active compounds read low
[33] = locus YGL167C, strain pmr1, active compounds read low
[34] = locus YGL173C, strain kem1, active compounds read low
[35] = locus YGL227W, strain vid30, active compounds read low
[36] = locus YGL240W, strain doc1, active compounds read low
[37] = locus YGL253W, strain hxk2, active compounds read low
[38] = locus YHR013C, strain ard1, active compounds read low
[39] = locus YHR027C, strain rpn1, active compounds read low
[40] = locus YHR030C, strain SLT2, active compounds read low
[41] = locus YHR079C, strain IRE1, active compounds read low
[42] = locus YHR142W, strain chs7, active compounds read low
[43] = locus YJL092W, strain hpr5, active compounds read low
[44] = locus YJL095W, strain BCK1 (second series), active compounds read low
[45] = locus YJL095W, strain BCK1, active compounds read low
[46] = locus YJL115W, strain asf1, active compounds read low
[47] = locus YJL129C, strain trk1, active compounds read low
[48] = locus YJL154C, strain vps35, active compounds read low
[49] = locus YJL164C, strain tpk1, active compounds read low
[50] = locus YJL166W, strain qcr8, active compounds read low
[51] = locus YJL187C, strain SWE1, active compounds read low
[52] = locus YJR066W, strain TOR1, active compounds read low
[53] = locus YKL160W, strain elf1, active compounds read low
[54] = locus YKR026C, strain gcn3, active compounds read low
[55] = locus YKR091W, strain srl3, active compounds read low
[56] = locus YLL001W, strain dnm1, active compounds read low
[57] = locus YLL026W, active compounds read low
[58] = locus YLL041C, strain sdh2, active compounds read low
[59] = locus YLR027C, strain aat2, active compounds read low
[60] = locus YLR113W, strain HOG1, active compounds read low
[61] = locus YLR221C, strain rsa3, active compounds read low
[62] = locus YLR258W, strain gsy2, active compounds read low
[63] = locus YLR262C, strain YPT6 (second series), active compounds read low
[64] = locus YLR320W, strain mms22, active compounds read low
[65] = locus YLR342W, strain FKS1, active compounds read low
[66] = locus YLR357W, strain rsc2, active compounds read low
[67] = locus YLR370C, strain arc18, active compounds read low
[68] = locus YLR384C, strain iki3, active compounds read low
[69] = locus YML120C, strain ndi1, active compounds read low
[70] = locus YMR058W, strain fet3, active compounds read low
[71] = locus YMR125W, strain sto1, active compounds read low
[72] = locus YMR129W, active compounds read low
[73] = locus YMR205C, strain PFK2, active compounds read low
[74] = locus YMR231W, strain pep5, active compounds read low
[75] = locus YNL071W, strain lat1, active compounds read low
[76] = locus YNL183C, strain NPR1, active compounds read low
[77] = locus YNL209W, strain ssb2, active compounds read low
[78] = locus YNL248C, strain rpa49, active compounds read low
[79] = locus YNL322C, strain KRE1 (second series), active compounds read low
[80] = locus YNR049C, strain mso1, active compounds read low
[81] = locus YOR001W, strain rrp6, active compounds read low
[82] = locus YOR070C, strain gyp1, active compounds read low
[83] = locus YOR080W, strain dia2, active compounds read low
[84] = locus YOR083W, strain WHI5, active compounds read low
[85] = locus YOR106W, strain vam3, active compounds read low
[86] = locus YOR231W, strain MKK1, active compounds read low
[87] = locus YOR265W, strain rbl2, active compounds read low
[88] = locus YOR270C, strain vph1, active compounds read low
[89] = locus YOR290C, strain snf2, active compounds read low
[90] = locus YPL051W, strain arl3, active compounds read low
[91] = locus YPL078C, strain atp4, active compounds read low
[92] = locus YPL106C, strain sse1, active compounds read low
[93] = locus YPL240C, strain hsp82, active compounds read low
[94] = locus YPL256C, strain CLN2, active compounds read low

Measured: normalized growth

CNS(=O)(=O)c1ccc(NC(=O)c2ccccc2C(=O)O)cc1
inactive: [1] 1 | [2] 1 | [3] 1 | [4] 0.993 | [5] 0.998 | [6] 1 | [7] 0.996 | [8] 0.991 | [9] 1 | [10] 0.993 | [11] 1 | [12] 1 | [13] 1 | [14] 0.999 | [15] 1 | [16] 1 | [17] 0.996 | [18] 0.995 | [19] 1.01 | [20] 0.982 | locus YDR195W, strain ref2 0.977 | [21] 0.995 | [22] 1 | [23] 1 | [24] 0.968 | [25] 0.994 | [26] 1.01 | [27] 0.999 | [28] 0.989 | [29] 1.01 | [30] 1 | [31] 1 | [32] 1.01 | [33] 0.993 | [34] 0.997 | [35] 0.998 | [36] 0.988 | [37] 0.998 | [38] 0.997 | [39] 0.992 | [40] 0.995 | [41] 0.992 | [42] 1.02 | [43] 0.995 | [44] 0.99 | [45] 0.981 | [46] 0.995 | [47] 1.02 | [48] 0.997 | [49] 1.01 | [50] 0.998 | [51] 0.99 | [52] 0.931 | [53] 1.01 | [54] 0.979 | [55] 0.994 | [56] 1.01 | [57] 0.995 | [58] 1 | [59] 1 | [60] 0.969 | [61] 1 | [62] 0.998 | [63] 0.992 | [64] 1 | [65] 0.994 | [66] 0.994 | [67] 0.995 | [68] 0.992 | [69] 0.992 | [70] 0.998 | [71] 0.994 | [72] 1.01 | [73] 0.967 | [74] 0.998 | [75] 1.01 | [76] 0.933 | [77] 0.997 | [78] 0.998 | [79] 0.998 | [80] 1 | [81] 1 | [82] 0.999 | [83] 0.994 | [84] 0.997 | [85] 1.01 | [86] 0.991 | [87] 1.01 | [88] 1.03 | [89] 0.995 | [90] 1.02 | [91] 1.02 | [92] 0.984 | [93] 0.992 | [94] 0.987

CC(=O)NS(=O)(=O)c1ccc(NC(=O)c2ccccc2C(=O)O)cc1
inactive: [1] 1.01 | [2] 1.02 | [3] 1.02 | [4] 1.01 | [5] 1.03 | [6] 1.02 | [7] 1.04 | [8] 1.01 | [9] 1.02 | [10] 1.01 | [11] 1.02 | [12] 1.02 | [13] 1.02 | [14] 1.01 | [15] 1.02 | [16] 1.02 | [17] 1.01 | [18] 1.02 | [19] 1.04 | [20] 1.04 | locus YDR195W, strain ref2 1.01 | [21] 1.01 | [22] 1.01 | [23] 1.01 | [24] 1.01 | [25] 1.01 | [26] 1.01 | [27] 1.02 | [28] 1.02 | [29] 1.02 | [30] 1.02 | [31] 1.05 | [32] 1.02 | [33] 1.02 | [34] 1.02 | [35] 1.02 | [36] 1.01 | [37] 1.02 | [38] 1.02 | [39] 1.02 | [40] 0.958 | [41] 0.969 | [42] 1.04 | [43] 1.01 | [44] 1.02 | [45] 0.972 | [46] 1.02 | [47] 1.03 | [48] 1.02 | [49] 1.01 | [50] 1.02 | [51] 1.01 | [52] 0.949 | [53] 1.02 | [54] 1 | [55] 1.01 | [56] 1.01 | [57] 1.02 | [58] 1.02 | [59] 1.02 | [60] 0.976 | [61] 1.02 | [62] 1.01 | [63] 1.03 | [64] 1.03 | [65] 1.01 | [66] 1.05 | [67] 1.02 | [68] 1.03 | [69] 1.01 | [70] 1.04 | [71] 1.03 | [72] 1.03 | [73] 1.02 | [74] 1.02 | [75] 1.02 | [76] 0.91 | [77] 1.02 | [78] 1.02 | [79] 1.01 | [80] 1.01 | [81] 1.02 | [82] 1.01 | [83] 1.01 | [84] 1.01 | [85] 1.03 | [86] 0.953 | [87] 1.03 | [88] 1.05 | [89] 1.04 | [90] 1.03 | [91] 1.02 | [92] 0.991 | [93] 1.01 | [94] 0.975
